Entries with a potency or affinity are not part of this list. Results filed as inconclusive are left out. The source made the active and inactive calls.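 Rule for the calls: active = compounds lowering the FRET ratio whose fitted half-maximal concentration is at most twice their top tested dose; inconclusive = flat partial drop between 30 and 70 percent, or bad fit; inactive = the rest.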
Biological target: Voltage-dependent L-type calcium channel subunit alpha-1D (Homo sapiens) (UniProt Q01668)
Experiment: disruptors of CaV1.3 IQ/ICDI domain association – cell-based, HEK293, YFP-IQ/CFP-ICDI FRET, cherry-picks, dose response (AID 1053205)

Sequence of Voltage-dependent L-type calcium channel subunit alpha-1D (Homo sapiens) (Q01668 whole entry, looked up, the tested form may be a part): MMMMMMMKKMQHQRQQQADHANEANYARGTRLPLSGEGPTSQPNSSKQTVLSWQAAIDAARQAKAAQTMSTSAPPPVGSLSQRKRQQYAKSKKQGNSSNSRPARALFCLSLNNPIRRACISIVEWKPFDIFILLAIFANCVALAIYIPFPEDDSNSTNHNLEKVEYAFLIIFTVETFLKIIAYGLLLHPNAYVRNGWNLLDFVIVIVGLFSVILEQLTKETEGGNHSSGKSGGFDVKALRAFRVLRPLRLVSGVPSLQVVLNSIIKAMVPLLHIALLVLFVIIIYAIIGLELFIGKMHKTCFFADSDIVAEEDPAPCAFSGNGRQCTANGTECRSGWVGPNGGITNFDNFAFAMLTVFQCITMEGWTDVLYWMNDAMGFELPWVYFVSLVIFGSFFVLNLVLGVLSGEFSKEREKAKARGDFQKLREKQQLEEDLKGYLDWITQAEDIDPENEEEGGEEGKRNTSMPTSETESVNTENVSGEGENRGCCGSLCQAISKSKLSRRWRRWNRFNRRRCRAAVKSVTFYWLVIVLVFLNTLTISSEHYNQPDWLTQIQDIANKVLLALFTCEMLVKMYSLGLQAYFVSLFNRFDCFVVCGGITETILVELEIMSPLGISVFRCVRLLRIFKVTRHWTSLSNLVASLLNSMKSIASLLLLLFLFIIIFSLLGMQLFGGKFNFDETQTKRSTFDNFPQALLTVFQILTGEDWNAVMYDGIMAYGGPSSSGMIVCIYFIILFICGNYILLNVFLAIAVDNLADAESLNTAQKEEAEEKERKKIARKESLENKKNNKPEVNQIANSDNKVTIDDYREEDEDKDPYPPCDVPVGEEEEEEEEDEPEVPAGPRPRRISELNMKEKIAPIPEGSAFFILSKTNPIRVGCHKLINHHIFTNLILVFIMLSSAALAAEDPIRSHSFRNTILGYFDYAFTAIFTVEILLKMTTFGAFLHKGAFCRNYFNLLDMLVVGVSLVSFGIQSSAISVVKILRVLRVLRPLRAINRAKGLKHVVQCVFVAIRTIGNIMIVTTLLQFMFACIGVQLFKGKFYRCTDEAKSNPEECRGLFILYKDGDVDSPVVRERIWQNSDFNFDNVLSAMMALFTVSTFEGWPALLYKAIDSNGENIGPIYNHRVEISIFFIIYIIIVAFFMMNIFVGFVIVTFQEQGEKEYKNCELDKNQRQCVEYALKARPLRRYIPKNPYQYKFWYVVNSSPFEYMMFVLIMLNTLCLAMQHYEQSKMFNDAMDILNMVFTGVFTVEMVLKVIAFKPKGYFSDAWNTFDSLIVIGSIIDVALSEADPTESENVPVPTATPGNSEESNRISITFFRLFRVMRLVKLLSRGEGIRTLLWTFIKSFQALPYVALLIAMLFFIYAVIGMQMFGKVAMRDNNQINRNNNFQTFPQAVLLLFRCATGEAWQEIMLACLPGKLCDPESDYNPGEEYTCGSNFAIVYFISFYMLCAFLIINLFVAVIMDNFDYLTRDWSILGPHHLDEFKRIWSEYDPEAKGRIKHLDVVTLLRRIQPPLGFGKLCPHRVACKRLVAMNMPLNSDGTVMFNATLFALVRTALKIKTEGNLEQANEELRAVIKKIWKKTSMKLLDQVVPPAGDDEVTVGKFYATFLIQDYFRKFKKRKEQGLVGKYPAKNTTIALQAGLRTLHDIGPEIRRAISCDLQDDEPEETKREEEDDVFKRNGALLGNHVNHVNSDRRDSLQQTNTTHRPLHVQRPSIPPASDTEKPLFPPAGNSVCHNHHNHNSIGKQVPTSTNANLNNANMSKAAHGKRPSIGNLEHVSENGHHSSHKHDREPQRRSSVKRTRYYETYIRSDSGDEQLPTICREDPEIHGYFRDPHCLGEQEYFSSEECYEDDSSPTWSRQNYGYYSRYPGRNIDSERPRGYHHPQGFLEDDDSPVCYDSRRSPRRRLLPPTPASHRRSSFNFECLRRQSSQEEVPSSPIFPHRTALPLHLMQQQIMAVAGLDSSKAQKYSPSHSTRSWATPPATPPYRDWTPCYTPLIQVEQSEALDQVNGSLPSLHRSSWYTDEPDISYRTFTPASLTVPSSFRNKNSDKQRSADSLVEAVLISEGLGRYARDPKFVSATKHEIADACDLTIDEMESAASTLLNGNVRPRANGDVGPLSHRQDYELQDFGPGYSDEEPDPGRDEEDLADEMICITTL

Row | SMILES | outcome
1 | CC(C)OP(=O)(O)NC(=O)c1ccccc1 | inactive
2 | N#CC1=C(N)Oc2cc(O)ccc2C1c1ccc2c(c1)OCO2 (configuration not stated) | inactive
